Most compounds without a hit are left out; they make up all but 10% or so of the library.
G9a inh – G9a (human) methyltransferase inhibition; hit rate 8.8% among 350,000; Potency, µM (doses to about 102 µM), for inactives: at the highest dose activity, negative = inhibition, actives largely listed as inhibitors; G9a H3K9 monomethylation, AlphaScreen, 2 h; also: % is scaled to controls: 0 for no effect and ±100 for the full control effect; nearly all actives have a fitted effect of over 75% in size
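G9a (20 nM) was preincubated 15 min with compound, then reacted 2 h at room temperature with 500 nM biotin-H3K9 peptide and 20 µM SAM. Monomethyl-H3K9 detected by AlphaScreen using anti-H3K9me1 antibody.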
JMJD2A Tudor inh – blocks the human JMJD2A Tudor domain. O75164. AlphaScreen JMJD2A-Tudor / H3K4me3 peptide binding. Potency, µM (titrated, usually from 114 µM), inactives show top-dose activity change, negative = inhibition, hits mostly inhibitors. hit rate 4.4% among 390,000. AID 504339; also: % is scaled to controls: 0 for no effect and ±100 for the full control effect; nearly all actives have a fitted effect of over 50% in size
GLS inhibitor – blocks human kidney-isoform glutaminase activity | GLS enzymatic activity, qHTS titration | O94925 | hit rate 0.21% among 410,000 | AID 624170 | Potency, µM (doses to about 45.5 µM), for the others: at the top dose activity change, negative = inhibition, usual class: inhibitors; also: % is scaled to controls: 0 for no effect and ±100 for the full control effect
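Assay buffer: 45 mM KH2PO4 pH 8.2, 0.02% Tween-20. hKGA acts on L-glutamine (1 mM solution added); product glutamate is reported by an oxidase/peroxidase Amplex Red coupling, with fluorescence taken at baseline and 30 min.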
HP1b binding inh – blocks HP1-beta chromodomain binding to methylated histone tails; Potency, µM (top dose mostly 114 µM), for the others: at the highest dose activity change, negative = inhibition, usual class: inhibitors; hit rate 0.56% among 390,000; P83916; AlphaScreen HP1-beta / biotin-H3K9me3 peptide binding; also: nearly all actives have a fitted effect of over 70% in size
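HP1-beta protein (50 nM final) preincubated 30 min at room temperature with biotinylated H3(1-18)K9me3 peptide (50 nM) in PBS pH 7.4, 0.01% Tween-20, then compound added for 30 min. AlphaScreen streptavidin donor/nickel chelate acceptor beads (10 ug/mL final), 30 min dark, luminescence read.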
BAZ2B inh – inhibitors of human BAZ2B bromodomain. Q9UIF8. AID 504333. hit rate 4.4% among 360,000. Potency, µM (series often up to 114 µM), without a hit: at the top dose activity change, negative = inhibition, actives largely listed as inhibitors. AlphaScreen BAZ2B-H3K14Ac peptide displacement; also: % is scaled to controls: 0 for no effect and ±100 for the full control effect; nearly all actives have a fitted effect of over 60% in size
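BAZ2B (50 nM) with biotin-H3(5-23)K14Ac peptide (50 nM) in PBS pH 7.4, 0.01% Tween-20, preformed 30 min, then compound 30 min at room temperature; top concentration 110uM. AlphaScreen streptavidin donor/nickel chelate acceptor beads (10 ug/mL final), 20 min dark, signal read.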
* marks the source's active call; other numbers are inactive results; ? = inconclusive; / = not tested or not shown; [ ] = dose if it differs, or a comment. Calls follow the shape of the dose curve; as a rule, active = well fitted curve in the direction sought with a large enough effect; inconclusive = small, poorly fitted or top-dose-only effect, or another doubt; inactive = no such curve, though single readings can be large; an effect the other way counts as inactive or inconclusive. Potency is read from the fitted curve at half-maximal effect.

SMILES | G9a inh | JMJD2A Tudor inh | GLS inhibitor | HP1b binding inh | BAZ2B inh
Cc1ccc(S(=O)(=O)c2ccc([N+](=O)[O-])cn2)cc1 | 40µM* | -29% | -11% | 6%[57 µM] | ?
c1cc(CN2CCN(C3CCCCCC3)CC2)ccn1 | 1.8µM* | 20µM* | 1% | ? | /
CCc1ccc(NC(=O)CSc2nc3cc(C(=O)OC)ccc3c(=O)n2Cc2ccco2)cc1 | 41%[12.7 µM] | -9% | 2% | 1% | 3%
CCN(CC)S(=O)(=O)c1ccc(N/N=C(\C)c2ccc3c(c2)OCO3)c([N+](=O)[O-])c1 | -8%[59 µM] | -26% | 2% | -32% | -38%
O=S(=O)(Nc1cccc(-c2ccc(N3CCCC3)nn2)c1)c1ccc(F)cc1F | -9%[59 µM] | -26% | 5% | 7% | -11%
COc1ccc(C(C)NS(=O)(=O)Cc2ccccc2)cc1 (stereo not given) | 50µM* | -13% | 3% | 20% | -9%
CC(/C=N/n1c(-c2ccccc2)n[nH]c1=S)=C\c1ccco1 | 2.2µM* | 50µM* | -24% | -20% | 50µM*
COC(=O)[C@@H]1[C@H]2C[C@H]3c4[nH]c5ccccc5c4CCN3C[C@H]2CC[C@@H]1O | 25%[59 µM] | / | / | / | /
CC(C)OCCCNC1=C(Cl)C(=O)c2ccccc2C1=O | / | 40µM* | 3% | 35µM* | 10µM*
CCCOc1ccc(N)cc1N | 5µM* | 56µM* | 37% | ? | 28µM*
Cc1ccsc1C(=O)N1CCc2ccccc2C1 | 26% | 3% | 12% | 22% | 3%
CCOC(=O)C1=C(C)N(c2ccccc2)C(=O)C1 | 5%[59 µM] | -4% | 4% | -4% | 9%
COC(=O)N/N=C/c1cc(C)n(-c2ccc(F)cc2)c1C | ? | -36% | -1% | 8% | ?
CCOC(=O)CNC(=O)Cn1cnc2c(oc3ccccc32)c1=O | 37%[59 µM] | 4% | 0% | 34% | 1%
CCC(C(=O)O)c1ccccc1 (stereo not given) | -7%[2.33 µM] | / | / | / | /
COC(=O)c1ccc(NC(=O)CC2C(=O)N(c3ccc(F)cc3)C(=O)N2Cc2ccc(OC)cc2)cc1 (stereo not given) | 2%[59 µM] | -4% | 1% | 44% | -17%
Cc1ccc(-c2nc(CN3CCCCC3)cc(CN3CCCCC3)c2O)cc1 | / | -22% | -12% | 17% | -37%
COc1cc(NC(C)CCCN)c2ncccc2c1 (stereo not given) | 13µM* | ? | 29% | -6% | 56µM*
C#CCOCCOCCOCCNc1nc(N2CCN(C(=O)CCCCCCCCCCNC(=O)Cn3cc(CCCCCN)nn3)CC2)nc(N2CCN(C(=O)CCCCCCCCCCNC(=O)[C@H]([C@@H](C)CC)n3cc(CCCCCN)nn3)CC2)n1 | -49%[2.33 µM] | 79µM* | ? | ? | ?
Cc1onc(-c2c(F)cccc2Cl)c1-c1nnc(-c2ccc(C(F)(F)F)cc2)o1 | 99%[59 µM] | 37% | -4% | 65% | 47%
CCCS(=O)(=O)Nc1cc2c(cc1NCc1ccccc1)n(C)c(=O)n2C | 16µM* | -26% | 42% | 11% | 50µM*
CCc1nnc(NC(=O)c2cc(-c3ccc(C)o3)nc3ccccc23)s1 | ? | 89µM* | 19% | 8% | -20%
Cc1ccc(C(=O)Nc2ccc(S(=O)(=O)NCc3ccco3)cc2)cc1 | ? | ? | -1% | -8% | ?
CCN1CCN(CC(=O)Nc2cc(F)ccc2C)CC1 | -13% | -4%[11.4 µM] | -3% | 11% | 11%
C=CCc1ccccc1OCCNCc1ccccc1 | 8.9µM* | 0.89µM* | -4% | ? | ?
SMILES | G9a inh | JMJD2A Tudor inh | GLS inhibitor | HP1b binding inh | BAZ2B inh
Cc1cccc(N2CCN(C(=O)Cn3ncc4c3-c3cc(C)ccc3OC4)CC2C)c1 (stereo not given) | ? | ? | 16% | -9% | 32µM*
Cc1sc(NC(=O)CCCC(=O)O)c(C#N)c1C | ? | -3% | 8% | 18% | -29%
O=[N+]([O-])c1ccc(COc2cccc(CNc3ccc(Br)cc3)c2)cc1 | 45µM* | -29% | -13% | -1% | -37%
Cc1ccc(C(=O)CSc2nc(C(C)C)nc3ccccc23)cc1 | 31% | 13% | 0% | 33% | 70%
CCOc1ccc(NCc2cccn2-c2nnc(N3CCC(C(=O)NCCCN4CCCCC4CC)CC3)s2)cc1 (stereo not given) | 50µM* | 28µM* | 5% | -17%[57 µM] | ?
O=C(NCCCn1ccnc1)C(=O)NCC(c1cccnc1)N1CCN(c2ccccc2)CC1 (stereo not given) | ? | 56µM* | 26% | 11% | 50µM*
COc1cc(OC)c(C2=NOC(C(=O)NCCc3ccccc3)C2)cc1Cl (stereo not given) | ? | -9% | 4% | 14% | 4%
O=C(CN1C(=O)CCC1=O)Nc1nc(-c2ccc3ccccc3c2)cs1 | 9% | -7% | 1% | 19% | -16%
CC(=O)Nc1nc(SCc2cccc3ccccc23)n[nH]1 | -3% | -3% | -2% | 34% | 14%
CC(/C=N/n1c(-c2ccco2)n[nH]c1=S)=C\c1ccco1 | 1.4µM* | 45µM* | -11% | ? | ?
S=C(NCc1ccncc1)Nc1ccc(Br)cc1Cl | ? | -14% | 13% | 48% | -8%
C/C(=N\NC(=S)Nc1ccc(C)cc1)c1cccc(N)c1 | 45µM* | ? | -8% | -25% | ?
Cn1c(Oc2ccccc2)nc2c1c(=O)n(Cc1ccc(Cl)cc1Cl)c(=O)n2C | 0%[59 µM] | -28% | 11µM* | 18% | -27%
CCN1CCN(C(=O)Cn2c(=O)sc3ccccc32)CC1 | -4% | -17% | 9% | 34% | 0%
CCOC(=O)c1c(-c2ccc(C)o2)csc1NC(=S)NC(=O)c1cccs1 | ? | -34% | 14% | -18% | ?
CCN1CC(CN(C)Cc2nc(-c3ccco3)oc2C)CC1=O (stereo not given) | 79µM* | -7% | 3% | 46% | -15%
COc1ccc(-c2cc(C(F)(F)F)nc(NCc3ccco3)n2)cc1OC | 8%[12.7 µM] | -12% | -5% | 33% | 2%
C/C(=N/NS(=O)(=O)c1ccc(C)cc1)[C@H]1C[C@@H]1c1ccccc1 | 13µM* | 4% | -3% | 43% | 1%
Cn1c(NC(=O)/C=C/c2ccccc2)cc(=O)n(C)c1=O | 7%[59 µM] | -10% | -4% | 14% | 4%
Oc1ccc(-c2cn3c(n2)SCC3)cc1 | 8.9µM* | -28% | 9% | 1% | -11%
O=C1NCC(c2ccccc2)C1C(=O)N/N=C\c1ccc(-c2cccc(Cl)c2Cl)o1 (stereo not given) | 13µM* | ? | -2% | -6% | ?

Source: PubChem (National Center for Advancing Translational Sciences (NCATS))
